ELG1 genotoxic – induces genotoxicity in HEK293T cells with luciferase-tagged ELG1; HEK293T ELG1-luciferase reporter, luminescence, 16 h; Potency, µM (doses to about 46 µM), for the others: top-dose activity change, positive = activation, hits mostly activators; actives 1.3% (n = 330,000); AID 504466; note: % of control where 0% means no effect; nearly all actives have a fitted effect of over 60% in size
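Screening used a luciferase reporter fused to human ELG1 in HEK293T cells. Luminescence was read on a CCD plate imager after 16 hr exposure and 30 min ONE-Glo incubation.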
FLuc counter – counter-screen for miR-21 project: firefly luciferase inhibitors or activators. P08659. purified FLuc, Km substrates, luminescence inhibition. Potency, µM (series often up to 57.5 µM), inactives show at the top dose activity change, negative = inhibition, actives largely listed as inhibitors. actives 6.9% (n = 360,000);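 note: plate controls were vehicle for no effect and reference inhibitor for full effect; nearly all actives have a fitted effect of over 55% in size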
Target sequence (P08659 whole entry, looked up): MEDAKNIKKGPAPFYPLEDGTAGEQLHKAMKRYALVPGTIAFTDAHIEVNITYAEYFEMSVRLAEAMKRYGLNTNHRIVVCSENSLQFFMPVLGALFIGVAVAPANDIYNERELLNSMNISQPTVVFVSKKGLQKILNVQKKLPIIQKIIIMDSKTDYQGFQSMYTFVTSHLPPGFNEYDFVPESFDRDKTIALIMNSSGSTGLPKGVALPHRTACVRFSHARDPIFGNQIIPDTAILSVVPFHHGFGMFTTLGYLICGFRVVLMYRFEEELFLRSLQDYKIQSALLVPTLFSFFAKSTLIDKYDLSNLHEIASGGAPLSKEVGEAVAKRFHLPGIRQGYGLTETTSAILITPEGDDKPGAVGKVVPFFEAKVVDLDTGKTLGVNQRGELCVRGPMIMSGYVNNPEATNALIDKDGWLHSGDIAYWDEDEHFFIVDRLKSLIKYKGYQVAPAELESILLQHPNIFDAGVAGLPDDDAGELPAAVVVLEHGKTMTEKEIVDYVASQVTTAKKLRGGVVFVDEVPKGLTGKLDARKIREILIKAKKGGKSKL
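Biochemical qHTS of compounds, final roughly 60 µM downward over six points, against 10 nM purified firefly luciferase using Km concentrations of substrates (10 uM D-luciferin, 10 uM ATP) in Tris acetate pH 7.5 buffer; luminescence output.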
SMN2 splice enh – enhancers of SMN2 splice variant expression; Potency, µM (titrated, usually from 46.1 µM), inactives show at the highest dose activity change, positive = activation, hits mostly activators; actives 2.8% (n = 210,000); HEK293 SMN2-luciferase splicing reporter, luminescence, 30-36 h; AID 1458; note: % of control where 0% means no effect; nearly all actives have a fitted effect of over 55% in size
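qHTS luciferase splicing reporter: luminescence rises when SMN2 exon 7 is included in transfected HEK293 cells. Compound exposure lasted 30-36 h at 37C, with 4.5 mM final sodium butyrate as control, followed by a ONE-Glo read.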
Rab9 promoter act – Rab9 promoter activation. Huh7 Rab9 promoter-luciferase reporter, luminescence, 24 h. Potency, µM (top dose mostly 9.22 µM), for the others: top-dose activation, negative = inhibition, hits mostly activators. actives 2.8% (n = 320,000); note: % of control where 0% means no effect; nearly all actives have a fitted effect of over 60% in size
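Huh7 cells stably carrying a Rab9 promoter-luciferase reporter, 1500 cells per well in OP-MEM I with 10% FBS, treated with compound 24 hours at 37C. Luciferase activity read by luminescence after 10 minutes with Amplite reagent.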
NPC1 prom act – activates the NPC1 promoter; actives 2.4% (n = 320,000); Huh7 NPC1 promoter luciferase reporter, 24 h; Potency, µM (highest dose often 9.22 µM), without a hit: at the highest dose activation, actives largely listed as activators; AID 485313; note: % of control where 0% means no effect; nearly all actives have a fitted effect of over 60% in size
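NPC1 promoter–luciferase Huh7 cells; 24 h compound; luminescence.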
KinaseGlo FLuc – blocks Kinase-Glo luciferase, a counter-screen artifact. Potency, µM (top dose mostly 38.3 µM), without a hit: top-dose activity change, negative = inhibition, most hits filed as inhibitors. actives 0.28% (n = 200,000). Q27757. Kinase-Glo luciferase, ATP luminescence, 8 min; note: % is set by controls: 0 for no effect and ±100 for the full control effect; nearly all actives have a fitted effect of over 60% in size
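Luminescence was the read-out, taken after 8-minute incubation at ambient temperature. Luciferase turned over luciferin with 10 uM ATP in imidazole pH 7.2 buffer containing KCl, MgCl2, Tween 20 and BSA.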
Numbers without * were called inactive; ? = inconclusive; · = not tested or not shown; [ ] = another dose, or the depositor's remark. An excerpt weighted towards active compounds, which were near 7.4% of everything screened. Calls come from the whole dose curve; as a rule, active = well fitted curve in the direction sought with a large enough effect; inconclusive = small, poorly fitted or top-dose-only effect, or another doubt; inactive = no such curve, though single readings can be large; an effect the other way counts as inactive or inconclusive. Potency is the fitted concentration of half-maximal effect.

SMILES	ELG1 genotoxic	FLuc counter	SMN2 splice enh	Rab9 promoter act	NPC1 prom act	KinaseGlo FLuc
Cc1cccc(/C(N)=N/OC(=O)c2ccco2)c1	2.3µM*	1.9µM*	16µM*	?	?	?
Cc1ccc(C(=O)Nc2ccncc2)o1	-2%	-2%	-6%	2%	1%	-4%
COc1ccc(-c2nn(-c3ccccc3)cc2/C=C/C(=O)OCC(=O)Nc2ccccc2C#N)cc1	?	-3%	-1%	-24%	-6%	0%
CCc1nnc(NC(=O)c2ccc(-c3ccc([N+](=O)[O-])cc3Cl)o2)s1	0%	-9%	-3%	-5%	-3%	-2%
O=C(C1CCC1)N1CCN(c2ccc(Cl)cc2)CC1	-1%	-8%	·	0%	2%	·
CC(C)(C)c1ccc(OCCn2ccccc2=O)cc1	4.6µM*	5.4µM*	11µM*	1.1µM*	1.4µM*	10%
Cc1ccc2cc3cc(C(=O)NC4CC4)oc3nc2c1	?	11µM*	·	2.5µM*	4µM*	·
COc1cccc(C(=O)/C=C/Nc2cccc(O)c2)c1	2.3µM*	0.21µM*	-6%	?	?	?
CC(OC(=O)c1ccc(Cl)nc1)C(=O)NC1CCCC1 (stereo not drawn)	1%	-1%	·	1%	-6%	·
O=C(CSc1ncc(-c2ccc(F)cc2)[nH]1)Nc1cccc(O)c1	-6%	19µM*	·	3%	1%	-2%
Cc1cccc(N2C(S)=C(C#N)C(=O)NC23CCCCC3)c1	2%	?	-8%	-11%	1%	1%
COc1ccc(/C=C(/NC(=O)c2ccccc2)C(=O)N2CCCC2)cc1	0%	4%	·	0%	-3%	·
NC(=O)C(C(=O)/C=C/c1ccc(Cl)cc1)=C1SCCS1	2%	?	·	-17%	-11%	·
COc1ccccc1OCc1nc2ccccc2[nH]1	?	11µM*	11µM*	2µM*	2.5µM*	-10%
O=C(O)c1ccc(-c2ccc(/C=N/Nc3ccc([N+](=O)[O-])cc3)o2)cc1	0%	17µM*	·	22%	23%	·
CCCOc1ccc(-c2nnc(-c3ccco3)o2)cc1	?	0.76µM*	?	0.45µM*	0.5µM*	?
CCc1ccc(C(=O)c2cn(CC(=O)Nc3cccc(OC)c3)c3cc4c(cc3c2=O)OCO4)cc1	·	-2%	-8%	·	·	·
Cn1ncc([N+](=O)[O-])c1C(=O)Nc1ccc2c(c1)OCCO2	9%	?	-11%	2%	0%	-3%
CCN(C[C@H]1N[C@@](CC)(C(=O)OC)[C@H]2C(=O)N(Cc3ccccc3)C(=O)[C@@H]12)C(=O)NC(C)C	1%	·	·	·	·	·
COc1ccccc1/C=N/NC(=O)c1cc2c(ccc3ccccc32)o1	-5%	19µM*	·	3%	1%	·
Cc1cc(-n2c(C)cc(C(=O)COc3ccc(Cl)cc3C(N)=O)c2C)no1	-4%	·	·	·	·	·
O=C(CSc1nnc(-c2ccc(C(F)(F)F)cn2)o1)Nc1cccc(Cl)c1	?	·	·	?	3.2µM*	·
Cc1ccc(S(=O)(=O)Nc2ccc3c(c2)CCCN3C(=O)c2cccs2)cc1	·	-19%	·	·	·	·
CCc1ccc(NC(=O)C(=O)c2ccccc2NC(C)=O)cc1	?	?	·	2.8µM*	1.6µM*	·
Cc1ccccc1N(C)S(=O)(=O)c1nnc(NC(=O)c2ccccc2F)s1	-4%	6µM*	·	1%	-4%	·
SMILES	ELG1 genotoxic	FLuc counter	SMN2 splice enh	Rab9 promoter act	NPC1 prom act	KinaseGlo FLuc
N=c1nc(N)nc2n1NC(c1ccc(F)cc1)=CS2	16%	15µM*	20%	-2%	-1%	0%
CCCCN(C)CCNC(=O)Cn1ncc2c3ccccc3n(CCC)c2c1=O	·	-5%	·	·	·	·
CC(C)OC(=O)c1cccc(C(=O)O)n1	0%	0%	-9%	-1%	-6%	-5%
COc1ccc(OC)c(-c2csc(NC(=O)Cc3ccccc3F)n2)c1	-31%	11µM*	·	4%	14%	·
Cc1ccc(Cc2cnc(NC(=O)C3CCCO3)s2)cc1 (stereo not drawn)	?	3µM*	14µM*	1.3µM*	1.1µM*	-2%
Cc1cccc(N/N=C/c2ccncc2)c1	?	15µM*	·	?	?	·
CN(CC(=O)Nc1ccc(N2CCOCC2)cc1)Cc1cc(=O)n2ccsc2n1	18%	-2%	4%	-7%	0%	0%
Cc1cccc(C)c1NC(=O)NC1(C(=O)NCC2CCCO2)CCCCC1 (stereo not drawn)	2%	2%	·	-3%	0%	·
Cc1ccc2oc(-c3ccc(Cl)c(NC(=O)c4cc5ccccc5o4)c3)nc2c1	·	12µM*	6%	·	·	·
O=C(Nc1nc(-c2nc3ccccc3s2)cs1)C1CC1	2.6µM*	3µM*	7.1µM*	0.71µM*	1.4µM*	-3%
Fc1ccc(-c2cn3cc(Cc4ccccc4Cl)sc3n2)cc1	·	0.48µM*	2.2µM*	·	·	·
O=C(COC(=O)/C=C/c1ccccc1Cl)Nc1cccnc1Cl	-1%	·	·	·	·	·
CC(=O)Nc1ccc(C(=O)Nc2ccc3c(c2)OCO3)cc1	13%	?	3%	24%	16%	-8%
O=C(Nc1ccc2nc(-c3cccnc3)[nH]c2c1)c1ccco1	-1%	?	11%	-4%	-3%	2%
N#Cc1ccc(Nc2nn3c(=O)c4ccccc4nc3s2)cc1	·	-13%	·	·	·	·
COc1ccc2c(CC(=O)Nc3nc(C)cs3)coc2c1	-3%	24µM*	-3%	?	10%	-4%
Cn1cnnc1SCC(=O)NNC(=O)c1ccc([N+](=O)[O-])cc1	0%	·	·	·	·	·
O=C(CSc1nnc(NC(=O)c2c(F)cccc2F)s1)NC1CCCC1	8%	1%	·	10%	0%	·
Nc1nonc1-c1nc2ccccc2n1Cc1cccc(Cl)c1	·	-9%	?	·	·	·
CCOC(=O)c1ccc(-c2csc(NC(=O)CN3CCC(C)CC3)n2)cc1	-4%	-3%	·	6%	-1%	·
O=C(Nc1ncccn1)c1ccc(C(F)(F)F)cc1	3%	19µM*	-1%	-5%	0%	-14%
N#Cc1ccccc1-c1csc(N2CCC(C(N)=O)CC2)n1	·	-19%	·	·	·	·
